Bioassay records deposited in PubChem BioAssay by several laboratories.
HSF-1 act: HSF-1 activators, primary screen, NIH3T3-HGL cells, MG132 stress, luminescence, single point; activation, % at 9 µM; NIH3T3-HGL HSF-1 luciferase reporter, 8 h; 100% = twice DMSO control signal; actives 1.7% (n = 300,000); AID 504408, 2011;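 active means mean replicate activation of at least 50% with a set share of replicates each reaching 50%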;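 further: 0% = median of the neutral control wells and 100% = twice that signal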
Platelet DG rel: inhibitors of platelet dense granule secretion, primary screen, cell-based, MLPCN, human platelets; human platelet-rich plasma, SFLLRN dense granule ATP release, luminescence; inhibition, %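 (compounds screened at 7.5 µM in platelet-rich plasma)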; actives 0.22% (n = 300,000);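 active means mean replicate score, as percent of positive control, at or above 50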
HSP90 inh: HSP90 inhibitors, primary screen, cell lysate, luminescence; Heat shock protein HSP 90 (rabbit reticulocyte lysate; luciferase refolding); Rabbit reticulocyte lysate, luciferase refolding luminescence, 3 h; inhibition, % at 5.6 µM; AID 1789, 2009; actives 0.91% (n = 290,000);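 active means inhibition above the screen-wide mean plus 3 SD, computed separately per campaign, cut at about 16% in these data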;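 further: 0% = DMSO wells and 100% = 60 µM geldanamycin wells; inhibitors lower the luminescence because luciferase stays unfolded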
dFosB activator: activators of delta FosB homodimer, primary screen, biochemical, fluorescence polarization, TAMRA-CDK5 oligo, single point; actives 0.99% (n = 340,000); activation, % at 25 µM; purified delta FosB; percent of positive-control signal above neutral wells;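 active means mean activation above about 17%, with every replicate also reaching it, limit read from the data, passing the limit was not always enough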
Target sequence (P13346 whole entry, looked up): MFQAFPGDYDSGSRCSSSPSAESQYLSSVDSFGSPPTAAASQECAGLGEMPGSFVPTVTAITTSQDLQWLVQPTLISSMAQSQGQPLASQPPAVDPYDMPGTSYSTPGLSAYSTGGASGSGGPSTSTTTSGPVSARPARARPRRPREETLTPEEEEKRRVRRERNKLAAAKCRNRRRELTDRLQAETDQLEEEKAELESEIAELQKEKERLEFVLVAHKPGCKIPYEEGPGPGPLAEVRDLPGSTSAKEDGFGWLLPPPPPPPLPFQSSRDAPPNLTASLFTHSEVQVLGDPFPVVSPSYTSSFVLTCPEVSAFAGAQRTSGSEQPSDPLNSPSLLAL
MPTP block: mitochondrial permeability transition pore inhibitors, primary screen, biochemical, isolated mouse mitochondria, absorbance; Ca2+ swelling absorbance, 30 min; actives 1.4% (n = 360,000); inhibition, % at 10 µM;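 active means inhibition of 50% or more, scaled per plate between neutral and stimulator controls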;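 further: 0% = DMSO wells given calcium and 100% = 1 mM EGTA wells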
HSF1 inhib: HSF1 inhibitors in luciferase reporter cells, primary screen, cell-based, NIH3T3, luminescence. NIH3T3-HGL HSE-luciferase, MG132-induced, luminescence 8 h; hits give low values. activity change, negative = inhibition, % at 7.5 µM (by protocol). actives 0.77% (n = 300,000). AID 2098, 2009;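 active means more than half of replicate wells show activity change below -50%, luminescence cut by over half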;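 further: luciferase reports HSF-1 transcriptional activity via heat shock element; 0% = median of DMSO wells and -100% = zero luminescence signal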
Starred values were filed as active, the others as inactive; nt = not tested or not shown. In the library only some 4.9% were active in any assay of this set; here they are far more common.

SMILES	HSF-1 act	Platelet DG rel	HSP90 inh	dFosB activator	MPTP block	HSF1 inhib
COc1ccc(NC(=S)N2CCc3ccccc3C2)cc1	61*	-3	-3	-5	0	28
Clc1ccc(C2Nc3cccc4cccc(c34)N2)cc1	1	5	5	2	4	-4
Cc1cccc(N2CCN(Cc3nc(-c4cccc(Oc5ccccc5)c4)oc3C)CC2)n1	4	9	-1	-3	-2	-4
C=CCn1c(=NC(=O)C2CC2)sc2cc(NC(C)=O)ccc21	-65	6	-1	7	1	-55*
O=C(CCC(=O)c1cccs1)NC(c1ccccc1)c1ccccc1	0	3	1	-8	0	2
Cc1cccc(-c2ncc(CN3CCN(CC(C)C)C(CCO)C3)cn2)c1 (stereo not drawn)	-6	3	-1	-4	1	-5
CCOC(=O)c1ccc(Nc2sc(C(=O)c3cccc([N+](=O)[O-])c3)c(N)c2C#N)cc1	-11	-3	1	8	4	-10
Cc1cc(C)nc(S/C=C/C(=O)c2ccccc2F)n1	189*	0	11	2	3	150
C(=C/c1nccc2c1[nH]c1ccccc12)/c1ccc2c(c1)OCO2	42	13	-3	64*	16	23
CC(C)C(=O)Nc1ncc2c(n1)CC(c1cccs1)CC2=O (stereo not drawn)	10	65*	-4	0	3	-1
C#CCSc1nnc(-c2sc(-c3ccccc3)nc2C)n1C	11	3	0	-7	2	-2
Cc1cccc(C)c1N1CCN(S(=O)(=O)c2ccc(F)cc2)CC1	55*	-13	0	-7	2	14
c1ccc(CCSc2nccn2-c2ccccc2)cc1	58*	-18	0	3	-4	36
O=C(COc1ccc(/C=N/NC(=O)c2ccccc2Br)cc1)Nc1ccccc1	-14	1	-3	-11	1	-5
CC1(C)CC(=O)C(C(c2cccnc2)C2C(=O)CC(C)(C)CC2=O)C(=O)C1	-92	-1	-3	-1	1	-90*
COC(=O)C1=C(C)Nc2c(c(=O)n(C)c(=O)n2C)C1c1cccc(O)c1 (stereo not drawn)	-67	-3	-1	2	-1	-57*
O=C(CNS(=O)(=O)Cc1ccccc1)NNc1ccccc1	nt	nt	nt	nt	4	nt
COc1cc(OC)cc(-c2c(C#Cc3ccsc3)c3cc(-c4ccc5[nH]ccc5c4)ccc3n2C)c1	nt	nt	nt	23*	-1	nt
CS(=O)(=O)N1CCN(c2ccc(NC(=O)c3ccc([N+](=O)[O-])o3)cc2)CC1	nt	-8	-1	1	0	nt
Nc1ncnc2c1nc(-c1ccccc1)n2C1OC(CO)C(O)C1O (stereo not drawn)	nt	nt	nt	nt	-1	nt
O=C(CCN1C(=O)/C(=C/c2ccccc2Cl)SC1=S)NCCc1ccc(O)cc1	-16	-11	5	23*	0	3
CCOC(=O)N1CCC(N(CCN(C)C)C(=S)Nc2ccc(Oc3ccccc3)cc2)CC1	-2	-2	-2	-5	0	-5
c1coc(-c2nc(N=C3N=c4ccccc4=N3)[nH]c2-c2ccco2)c1	nt	nt	nt	nt	6	nt
CN(C(=O)c1cccc(NC(=O)Cc2ccc(NC(=O)C3CCCN(C(=O)C4CCCCC4)C3)cc2)c1)C1CCC1 (stereo not drawn)	nt	nt	nt	-11	0	nt
CC(Sc1nc(-c2ccccc2)cc(C(F)(F)F)n1)C(=O)Nc1sc2c(c1C#N)CCC2 (stereo not drawn)	57*	9	-1	-3	1	17
SMILES	HSF-1 act	Platelet DG rel	HSP90 inh	dFosB activator	MPTP block	HSF1 inhib
Nc1nc(C(=O)N2CCOCC2)nn1S(=O)(=O)c1ccc(Cl)cc1	15	1	2	-5	0	-1
Cc1ccc(OCc2ccc(C#N)cc2)c(C(=O)c2cc(C#N)c(=O)n(C3CC3)c2)c1	53*	-11	-2	-10	0	6
Cc1ccc(S(=O)(=O)NC(=O)Nc2cccc([N+](=O)[O-])c2)cc1	18	-15	-4	-4	2	9
Cc1ccc(S(=O)(=O)c2ccc([N+](=O)[O-])cn2)cc1	-88	-6	-2	2	-2	-84*
CCCCNC(=O)c1c(N)[nH]c(C(=O)c2ccccc2)c1-c1ccc(Cl)cc1	nt	nt	nt	nt	0	nt
COC(=O)N/N=C/c1c(C)nn(-c2cccc(Cl)c2)c1Cl	6	-9	-8	-2	0	12
CC(C(=O)NCc1ccco1)n1nc(-c2ccccc2)c2cc(Cl)ccc21 (stereo not drawn)	0	4	-2	13	1	3
CCn1c(SCC(=O)N2CCOCC2)nc2oc3c(Cl)cc(Cl)cc3c(=O)c2c1=O	121*	1	-3	nt	nt	66
COc1ccc(NC(C)C(=O)N/N=C/c2ccc([N+](=O)[O-])s2)cc1 (stereo not drawn)	24	-1	1	0	-1	8
O=C(Nc1cccs1)Nc1c(F)c(F)cc(F)c1F	59*	-12	-6	-3	3	15
Cc1ccc(-c2nnn(CC(=O)N3CCCc4ccccc43)n2)cc1	57*	-2	-2	-9	0	11
O=C(CN1C(=O)NC2(CCCC2)C1=O)NCCN1C(=O)S/C(=C\c2ccccc2F)C1=O	55*	-3	nt	-2	-1	14
CCCNC(=O)c1ccc2nc(-c3ccccc3)c(-c3ccccc3)nc2c1	0	4	-2	-4	2	-2
NS(=O)(=O)c1ccc(NC(=O)c2ccc(CNS(=O)(=O)c3cc(C(F)(F)F)ccc3Cl)cc2)cc1	2	3	0	108*	4	-4
COc1ccccc1-c1cc(C(F)(F)F)nc(S(=O)(=O)CCCC(=O)NC(C)C)n1	172*	-5	2	-15	-1	105
CN(C)CCCN(C(=O)c1ccco1)c1nc2ccc(Br)cc2s1	5	-18	-1	-31	5	7
CCn1c(=O)cc(SCC(=O)N2CCN(c3ccccc3F)CC2)c2ccccc21	54*	-1	-2	-10	4	17
COc1ccc(CNC(=O)c2ccccc2SCC(=O)NCc2ccco2)cc1	nt	nt	nt	3	0	nt
Cn1c(C2=C(O)CN(Cc3ccccc3)C2=N)nc2ccccc21	9	-15	2	3	0	9
COc1ccc(C(=O)COC(=O)CCN2C(=O)C3C4CC(C(Br)C4Br)C3C2=O)cc1 (stereo not drawn)	-71	-1	-2	-9	1	-62*
C/C(=N\Nc1nc2ccccc2[nH]1)c1ccccn1	27	5	19*	-8	-1	14
CCc1ccc(OC(C)C(=O)N(Cc2ccco2)C2CCS(=O)(=O)C2)cc1 (stereo not drawn)	-86	-2	1	-5	-2	-83*
